{"source": "PubChem BioAssay AID652154", "about": "(Broad Institute, 2013)", "note": "Values joined by “and” are separate entries in the source; they are usually repeats but may differ in a detail not shown here. Identical values can stand only once. Out of some 360,000 compounds screened, about 4,200 (1.2%) were called active. What follows is part of a selection rich in actives, with near analogues and random picks from the rest. Values without a mark were called inactive.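 The calls were made as follows: active = mean replicate inhibition at least 60% with every replicate also reaching 60%; inconclusive = only one of the two criteria is met; inactive = mean below 60% and not all replicates reaching 60%.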"}
{"test": "PAX8 transcriptional activity inhibition in RMG-I – RMG-I cells, luciferase, single concentration, primary screen (AID 652154);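 also: luciferase light reporting Pax8 driven TPO promoter activity; plate controls were median of neutral control wells for no effect and mitoxantrone controls for full effect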", "settings": "RMG-I TPO-luciferase reporter, SteadyGlo, 24 h; at 12.6 µM; hits give high values"}
{"molecule": "CC(=O)N1CC[C@@H]2[C@@H](CO)N(C)c3ccc(-c4ccc(C#N)cc4)cc3[C@@H]21", "inhibition": "-6.97%"}
{"molecule": "Cn1c(=O)c2c(-c3cccc(Br)c3)c(C#N)c(N)nc2n(C)c1=O", "inhibition": "4.92%"}
{"molecule": "CCCC#Cc1ccc([C@H]2[C@@H](CO)N3CCCCN(S(=O)(=O)Cc4ccccc4)C[C@H]23)cc1", "inhibition": "86.5% (active)"}
{"molecule": "C[C@H](NC(=O)C[C@H]1CC[C@H]2[C@@H](COC[C@H](O)CN2C(=O)Nc2cc(Cl)cc(Cl)c2)O1)c1ccccc1", "inhibition": "3.71%"}
{"molecule": "O=C([C@H]1[C@H](CO)[C@H]2Cn3c(ccc(C4=CCCC4)c3=O)[C@@H]1N2C(=O)c1ccncc1)N1CCCCC1", "inhibition": "0.28%"}
{"molecule": "C/C=C/c1ccc([C@H]2[C@@H](CNC(=O)NC(C)C)N(C(=O)C3CCC3)[C@H]2CO)cc1", "inhibition": "6.6%"}
{"molecule": "Cc1ccc(S(=O)(=O)N(C)C[C@H]2OCCCC[C@H](C)Oc3ccc(N(C)C)cc3C(=O)N([C@H](C)CO)C[C@@H]2C)cc1", "inhibition": "32%"}
{"molecule": "CCOc1cc(/C=N/NC(=O)CN2CCCCC2)ccc1O", "inhibition": "3.31%"}
{"molecule": "Cc1sc2ccccc2c1CNC[C@H]1O[C@@H](n2ccc(=O)[nH]c2=O)[C@H](O)[C@@H]1O", "inhibition": "3.61%"}
{"molecule": "CN(Cc1cccs1)C(=O)CN1C(=O)c2ccccc2S1(=O)=O", "inhibition": "-105%"}
{"molecule": "CN1C[C@@H]2[C@H](c3ccccc31)[C@H](CO)N2C(=O)Nc1ccc(F)cc1", "inhibition": "-2.1%"}
{"molecule": "O=C(C[C@H]1CC[C@@H]2[C@H](COC[C@H](O)CN2S(=O)(=O)c2ccc(Cl)cc2)O1)N[C@@H]1CCN(Cc2ccccc2)C1", "inhibition": "32.3%"}
{"molecule": "O=C(Nc1cccc(NC(=O)c2ccccc2[N+](=O)[O-])c1)c1ccccc1Cl", "inhibition": "-26.3%"}
{"molecule": "O=C(c1ccccc1)N1C[C@@H]2[C@H](c3ccccc31)[C@@H](CO)N2Cc1cc(F)ccc1F", "inhibition": "28%"}
{"molecule": "CC(C)NC(=O)Nc1ccc2c(c1)C(=O)N([C@@H](C)CO)C[C@@H](C)[C@@H](CN(C)C(=O)Nc1ccc(C(F)(F)F)cc1)OCCCC[C@H](C)O2", "inhibition": "-21.5%"}
{"molecule": "O=C(C1CCCC1)N1CCCCN2[C@@H](CO)[C@H](c3ccc(-c4cccc(F)c4)cc3)[C@@H]2C1", "inhibition": "6.9%"}
{"molecule": "C[C@@H]1CN([C@@H](C)CO)C(=O)c2cc(NC(=O)Nc3ccc(C(F)(F)F)cc3)ccc2O[C@@H](C)CCCCO[C@H]1CN(C)C(=O)c1ccccc1", "inhibition": "84.4% (active)"}
{"molecule": "CCS(=O)(=O)Nc1ccc2c(c1)C(=O)N(C)[C@@H]1CC[C@@H](CC(=O)N3CCCCC3)O[C@H]1CO2", "inhibition": "-5.14%"}
{"molecule": "COC(=O)C(CC#Cc1ccc2c(c1)[C@]1(C(=O)N2)[C@H](c2ccc(O)cc2)N2[C@H](c3ccccc3)[C@H](c3ccccc3)OC(=O)[C@H]2[C@@H]1C(=O)NC[C@H](O)c1ccccc1)C(=O)OC", "inhibition": "-24.8%"}
{"molecule": "CCCC#Cc1ccc2c(c1)O[C@@H](CN(C)S(=O)(=O)c1cccc(OC)c1)[C@H](C)CN([C@@H](C)CO)S2(=O)=O", "inhibition": "60.4% (active)"}
{"molecule": "CC[C@H](C)[C@H]1CNC(=O)C(=O)N1CC1CCN(CCc2ccc(OC)c(OC)c2)CC1", "inhibition": "5.58%"}
{"molecule": "Oc1ccc2ccccc2c1N=Nc1nccs1", "inhibition": "90.5% (active)"}
{"molecule": "COc1cccc(-c2ccc([C@H]3[C@H]4CN(C(=O)NC(C)C)CC(=O)N4[C@H]3CO)cc2)c1", "inhibition": "-13.6%"}
{"molecule": "C[C@H]1CN([C@@H](C)CO)C(=O)c2cc(NC(=O)Nc3ccccc3)ccc2O[C@H]1CN(C)C(=O)Nc1ccc(F)cc1", "inhibition": "-5.44%"}
{"molecule": "COc1cccc(C(=O)Nc2nc3ccc(S(C)(=O)=O)cc3s2)c1", "inhibition": "80.8% (active)"}
{"molecule": "COc1ccc(S(=O)(=O)Nc2ccc3c(c2)C(=O)N([C@@H](C)CO)C[C@@H](C)[C@H](CN(C)Cc2ccc(C(F)(F)F)cc2)OCCCC[C@@H](C)O3)cc1", "inhibition": "27.5%"}
{"molecule": "CCCN(C)C[C@H]1Oc2cc(C#CCC3CCCC3)ccc2S(=O)(=O)N([C@@H](C)CO)C[C@@H]1C", "inhibition": "2%"}
{"molecule": "C[C@H]1CN([C@@H](C)CO)C(=O)c2cccc(NS(=O)(=O)c3cn(C)cn3)c2O[C@@H]1CN(C)C(=O)Nc1ccc(F)cc1", "inhibition": "-9.83%"}
{"molecule": "O=c1ccc2c(-c3ccccc3S(=O)(=O)O)c3ccc(O)c(O)c3oc-2c1O", "inhibition": "65.9% (active)"}
{"molecule": "N#C[C@@H]1[C@@H](c2ccc(C3=CCCC3)cc2)[C@@H](CO)N1C(=O)C1CCCC1", "inhibition": "3.84%"}
{"molecule": "C[C@H]1CN([C@@H](C)CO)C(=O)Cc2cc(NS(=O)(=O)c3cccs3)ccc2O[C@@H]1CN(C)Cc1ccc(Oc2ccccc2)cc1", "inhibition": "-11%"}
{"molecule": "C[C@@H]1CCCCO[C@@H](CN(C)C(=O)CCC(F)(F)F)[C@@H](C)CN([C@H](C)CO)C(=O)c2cc(NC(=O)Nc3ccccc3)ccc2O1", "inhibition": "-44.3%"}
{"molecule": "CN(C)C(=O)C[C@@H]1CC[C@@H](NC(=O)NC2CCCC2)[C@@H](CO)O1", "inhibition": "-11%"}
{"molecule": "Cc1ccc(-c2cn3cc(C)ccc3n2)cc1", "inhibition": "91.9% (active)"}
{"molecule": "O=C(Nc1cccc(F)c1)N[C@@H]1CC[C@@H](CCn2cc(Cc3ccccc3)nn2)O[C@@H]1CO", "inhibition": "3.01%"}
{"molecule": "O=C(C1CCCCC1)N1C[C@@H]2N[C@H](C1)C2c1ccc(-c2cccc(F)c2)cc1", "note": "(some centres undefined)", "inhibition": "-14.7% and -21.2%"}
{"molecule": "C[C@@H]1CCCCO[C@H](CN(C)C(=O)Nc2ccccc2)[C@H](C)CN([C@H](C)CO)C(=O)c2cc(NC(=O)Nc3ccccc3)ccc2O1", "inhibition": "10.5%"}
{"molecule": "C=CC[C@@H](CC(=O)N[C@H](CO)Cc1ccccc1)C(=O)N[C@@H](COC(=O)[C@@H](CC=C)Cc1ccc(F)cc1)Cc1c[nH]c2ccccc12", "inhibition": "25.6%"}
{"molecule": "C[C@H]1CCCCO[C@H](CN(C)Cc2ccccc2)[C@@H](C)CN([C@@H](C)CO)C(=O)c2cc(NC(=O)NC3CCCCC3)ccc2O1", "inhibition": "5.95%"}
{"molecule": "C[C@@H]1CN([C@@H](C)CO)C(=O)c2cc(NS(=O)(=O)c3ccccc3)ccc2O[C@@H](C)CCCCO[C@@H]1CN(C)S(=O)(=O)c1cccs1", "inhibition": "17.1%"}
{"molecule": "C[C@@H]1CN([C@H](C)CO)C(=O)c2cc(NS(=O)(=O)c3ccccc3)ccc2O[C@H]1CN(C)S(=O)(=O)c1ccc(Cl)cc1", "inhibition": "3.11%"}
{"molecule": "O=C(C[C@@H]1C=C[C@H](NC(=O)Nc2ccccc2F)[C@@H](CO)O1)NCc1ccccc1", "inhibition": "1.09%"}
{"molecule": "CC(C)NC(=O)N(C)C[C@@H]1Oc2ccc(N(C)C)cc2CC(=O)N([C@H](C)CO)C[C@@H]1C", "inhibition": "-4.65%"}
{"molecule": "C[C@H]1CCCCO[C@H](CN(C)CC2CCCCC2)[C@@H](C)CN([C@@H](C)CO)C(=O)c2cc(NS(=O)(=O)c3ccc(Cl)cc3)ccc2O1", "inhibition": "68.9% (active)"}
{"molecule": "COc1ccc(C#Cc2ccc3c(c2)[C@]2(C(=O)N3)[C@H](c3ccccc3OCCO)N3[C@H](c4ccccc4)[C@H](c4ccccc4)OC(=O)[C@H]3[C@@H]2C(=O)N2CCCCCCC2)cc1", "inhibition": "0.581%"}
{"molecule": "COc1cccc(C#Cc2ccc([C@@H]3[C@H](C#N)N[C@H]3CO)cc2)c1", "inhibition": "-230%"}
{"molecule": "CCCC#Cc1ccc([C@H]2[C@H](CO)N3CCCCN(S(=O)(=O)CC)C[C@@H]23)cc1", "inhibition": "-26.1%"}
{"molecule": "O=S(=O)(c1ccc(F)cc1)N1CCCCN2[C@H](C1)[C@H](c1ccc(C3=CCCCC3)cc1)[C@@H]2CO", "inhibition": "16.3%"}
{"molecule": "C[C@@H]1CN([C@H](C)CO)C(=O)c2cc(NC(=O)Nc3ccc(C(F)(F)F)cc3)ccc2O[C@@H](C)CCCCO[C@@H]1CN(C)Cc1ccc(C(F)(F)F)cc1", "inhibition": "-27.4%"}
{"molecule": "Cc1ccc(Oc2cc(NC(=O)CCCn3nc(C)c([N+](=O)[O-])c3C)cc([N+](=O)[O-])c2)cc1", "inhibition": "84.6% (active)"}
{"molecule": "CC(=O)N[C@@H]1CC[C@@H](CCNC(=O)C2CC2)O[C@H]1CO", "inhibition": "11.9%"}
{"molecule": "C[C@@H]1CCCCO[C@H](CN(C)C(=O)Nc2ccc(C(F)(F)F)cc2)[C@H](C)CN([C@H](C)CO)C(=O)c2cc(NC(=O)Nc3ccc(C(F)(F)F)cc3)ccc2O1", "inhibition": "17.5%"}
{"molecule": "CC1(C)CC(N2CCN(C(c3ccccc3)c3ccccc3)CC2)=CC(=[N+]2CCCCC2)C1", "inhibition": "94.1% (active)"}
{"molecule": "Cc1cccc(-c2ccc(C3[C@@H]4CN(C(=O)Nc5ccc(C(F)(F)F)cc5)C[C@H]3N4)cc2)c1", "note": "(some centres undefined)", "inhibition": "116% (active) and 119% (active)"}
{"molecule": "COc1ccc2c3c(n(C)c2c1)[C@@H](CO)N(Cc1ccncc1)CC31CN(C(=O)C2CCCCC2)C1", "inhibition": "-15.5%"}
{"molecule": "C[C@@H]1CN([C@@H](C)CO)C(=O)c2cccc(NC(=O)CCCCCC(=O)Nc3ccccc3N)c2O[C@H]1CN(C)C(=O)Nc1ccccc1", "inhibition": "-12.6%"}
{"molecule": "C[C@@H]1CCCCO[C@@H](CN(C)Cc2ccccc2)[C@H](C)CN([C@H](C)CO)C(=O)c2cc(NS(=O)(=O)c3cccs3)ccc2O1", "inhibition": "6.46%"}
{"molecule": "COc1ccc(CNC(=O)CCCn2nc(C)c([N+](=O)[O-])c2C)cc1", "inhibition": "2.46%"}
{"molecule": "C[C@H]1CN([C@@H](C)CO)C(=O)c2cccc(NS(=O)(=O)c3ccc(Cl)cc3)c2O[C@H]1CN(C)Cc1ccc2c(c1)OCO2", "inhibition": "4.78%"}
{"molecule": "Cc1ccc(S(=O)(=O)Nc2ccc3c(c2)C(=O)N([C@@H](C)CO)C[C@@H](C)[C@H](CN(C)Cc2ccc(C(F)(F)F)cc2)O3)cc1", "inhibition": "10.1%"}
{"molecule": "OC[C@@H]1CN(Cc2ccc(F)cc2)C[C@H](n2cnc3c(NC4CCCC4)ncnc32)O1", "inhibition": "3.85%"}
{"molecule": "C[C@@H]1CCCCO[C@@H](CN(C)Cc2ccc3c(c2)OCO3)[C@@H](C)CN([C@@H](C)CO)C(=O)c2cc(NC(=O)Nc3ccccc3)ccc2O1", "inhibition": "-0.474%"}
{"molecule": "COc1cc(OC)cc(C(=O)N[C@H](C(=O)OCC(=O)NC(C)c2ccccc2)C(C)C)c1", "note": "(some centres undefined)", "inhibition": "-10.5%"}
{"molecule": "CN(C)CC#Cc1ccc([C@@H]2[C@H](CO)N3CCCCN(C(=O)Nc4ccc(F)cc4)C[C@@H]23)cc1", "inhibition": "92.8% (active)"}
